From PubChem BioAssay AID1259240 (Keith Lab, Institute of Cancer Science, University of …, 2017) come the findings set out here.

This test can be described thus: TERT promoter activity modulators, primary screen, cell-based, luciferase reporter, human (AID 1259240). Conditions: A2780 TERT promoter luciferase reporter, 16 h; at 20 µM, fold versus average of vehicle-only wells.

Calls of active or inactive are those of the source. No stated cut-off is given here; in the data, active means fold change mostly below about -2 (no sharp cut-off); inactive means mostly above about -1.8.

For `COc1ccc2cc3c(N)nn(C(=O)c4cncc(Br)c4)c3nc2c1`, the fold change is -1.5 (inactive). On to `CCCN(CCC)c1c(NC2CCN(C(=O)OCC)CC2)c(=O)c1=O`, for which the fold change is -1.25 (inactive). `COc1cc2c(=O)c(S(=O)(=O)c3ccccc3)cn(Cc3ccccc3F)c2cc1OC`: the fold change was 1.06 (inactive). As for `O=[N+]([O-])c1c(Nc2ccc(Cl)cc2)n[nH]c1-c1nnco1`, the fold change is -2.07 (active). On the same count and under the same terms, the result for `O=c1c2ccccc2nc(N2CCOCC2)n1Cc1ccccc1` reads -1.33 (inactive); that for `c1nc(N2CCOCC2)c2sc3nc(N4CCOCC4)c4c(c3c2n1)CCCC4`, -1.09 (inactive).

For `CCC(C)(C)C(=O)Nc1nc2c(s1)C(=O)CC(C)(C)C2`, the fold change is 1.17 (inactive). As to `COC(=O)CSc1nnc2sc3ccccc3n12`, the fold change was -1.32 (inactive). With `Cc1cc(C)n(-c2nc3ccccc3n3cnnc23)n1`, the fold change was -1.18 (inactive). The same measure, in the same setting: the result for `CCCCN(CC)CCNS(=O)(=O)c1cccc2cccnc12` reads -1.21 (inactive). Consider `Cn1c(SCC(=O)N2CCOCC2)nnc1-c1c[nH]c2ccccc12`, for which the compound was called inactive.

As to `CCCCNS(=O)(=O)c1ccc(C)c(-c2nnc3c4ccccc4c(C)nn23)c1`, the fold change is -1.28 (inactive).

Consider `c1coc(CSc2nc3ccccc3n3cnnc23)c1`, for which the fold change was 1.16 (inactive). On to `CCc1ccc2[nH]cc(S(=O)(=O)c3ccc(C)c(C)c3)c(=O)c2c1`, for which the fold change was 1.15 (inactive). Turning to `O=c1/c(=C/c2ccc(F)cc2)sc2nc(-c3ccco3)nn12`, the fold change is -1.22 (inactive). For `Cn1c2ccccc2c2c(C(=O)Nc3ccccc3F)cn(C3CCCC3)c(=O)c21`, the fold change was -1.15 (inactive). Turning to `O=S(=O)(NCc1ccccn1)c1cccc2cccnc12`, the fold change was -1.29 (inactive). On the same count and under the same terms, as for `Cc1csc(NC(=O)C2=CCN(S(=O)(=O)c3ccccc3)CC2)n1`, the figure is 1.13 (inactive); as for `CCc1ccc2[nH]cc(S(=O)(=O)c3ccc(F)cc3)c(=O)c2c1`, -1.48 (inactive).

Turning to `CCSc1nc2ccccc2n1S(=O)(=O)c1ccccc1`, the fold change is -2.48 (active). Take `CSc1ccc(CCNc2ccc3nnc(-c4ccccc4)n3n2)cc1`: the fold change is 1.07 (inactive). With `O=C(O)CCN1C(=O)c2ccccc2S1(=O)=O`, the fold change was -1.2 (inactive). Consider `Cc1ccn2cc(-c3cccc(S(=O)(=O)N4CC(C)OC(C)C4)c3)nc2c1` (stereo not given), for which the fold change is -1.09 (inactive). For the compound `O=C(CSc1nc(-c2ccco2)cc(C(F)(F)F)n1)NCC1CCCO1` (stereo not given), the fold change is -1.44 (inactive).

For `Cc1cc(C)c2c(=O)n(CC(=O)N3CCOCC3)sc2n1`, the fold change is 1.35 (inactive). The same measure, in the same setting: the result for `Cc1ccc2c(c1)/C(=c1/sc3n(c1=O)CN(c1ccc(Cl)cc1)CN=3)C(=O)N2` reads -1.65 (inactive). On to `COc1ccc(Nc2c(-c3cccc(O)c3)nc3ncccn23)cc1`, for which the fold change was 1.03 (inactive). As for `CCOC(=O)C1CCCN(c2c(NCCN(C)C)c(=O)c2=O)C1` (stereo not given), the fold change was 1.36 (inactive). Turning to `CC(C)(C)c1ccc(OCc2nc(-c3ccncc3)no2)c(Br)c1`, the fold change is -1.23 (inactive). Take `O=C(NCCc1c[nH]c2ccccc12)c1ccc(NC2=NC3CS(=O)(=O)CC3S2)cc1` (stereo not given): the fold change was -1.35 (inactive).

In the case of `COc1ccc2c(NCC3=CC=CC3)cc(C)nc2c1`, the fold change was -1.73 (inactive).

Consider `CCNC(=O)CC1C(=O)N(c2ccc(F)cc2)C(=O)N1CCC(C)C` (stereo not given), for which the fold change was 1.24 (inactive). `Cc1ccccc1-c1nc(CSCC(=O)O)c(C)o1`: the fold change was -1.01 (inactive). In the case of `CCC(=O)N1CCc2cc(S(=O)(=O)CCC(=O)NCC3COc4ccccc4O3)ccc21` (stereo not given), the fold change was -1.32 (inactive). The same measure, in the same setting: the result for `CC1CCCC(C)N1C(=O)CN1C(=O)COc2ccc(S(=O)(=O)N3CCCCCC3)cc21` (stereo not given) reads -1.25 (inactive); that for `COc1ccc2c(=O)c(Oc3ccc(C)cc3)c(C(F)(F)F)oc2c1`, -1.15 (inactive); that for `c1ccc(CNc2nc3ccccc3n3cnnc23)nc1`, 1.11 (inactive). Same read-out and setting: the result for `CN1CCc2c(sc3c2C(=O)NC(c2ccc(OC(=O)c4ccccc4Cl)cc2)N3)C1` (stereo not given) reads -1.85 (inactive); that for `C1=C(CCNc2nnc(Cc3cccnc3)c3ccccc23)CCCC1`, -1.15 (inactive). Still for that read-out and setting: the result for `Cc1cc(NC(=O)c2cc3c(s2)-c2ccccc2S(=O)(=O)C3)no1` reads 1.14 (inactive); that for `CC(C)C(NS(=O)(=O)c1cccc2nsnc12)C(=O)NC1CCCCC1C` (stereo not given), -1.42 (inactive); that for `Cn1c(=O)oc2cc(S(=O)(=O)N3CCC(C(=O)Nc4nccs4)CC3)ccc21`, 1.31 (inactive).

Take `Cn1c(=O)[nH]c(=O)c2c1nc(NCCc1ccccc1)n2CCO`: the fold change is -1.23 (inactive). As for `O=C(Nc1cnn(Cc2ccc(F)cc2)c1)c1cc(C2CC2)on1`, the fold change was -1.17 (inactive).

With `FC(F)(F)c1ccc2c(c1)C1C=CCC1C(c1ccncc1)N2` (stereo not given), the fold change was -1.04 (inactive). In the case of `COc1ccc(OC(C)c2nc(-c3ccc(OC)cc3)no2)cc1` (stereo not given), the fold change is 1.61 (inactive). In the case of `Oc1oc(-c2ccccc2)nc1C=Nc1ccc(Cl)c2cccnc12`, the outcome was inactive. Regarding `Cc1ccc2nc(Cl)c3nncn3c2c1`, the fold change is 1.44 (inactive).

Regarding `CCOC(=O)C1CCN(c2c(N3CCC(C(=O)OCC)CC3)c(=O)c2=O)CC1`, the fold change was 1.06 (inactive).

For `CN(CC(=O)Nc1ccc2c(c1)OCO2)S(=O)(=O)c1ccc2c(c1)c(=O)n(C)c(=O)n2C`, the fold change was -1.32 (inactive).

With `COc1ccc(-c2cc(N)n(S(=O)(=O)c3ccc([N+](=O)[O-])cc3)n2)cc1OC`, the fold change is 1.17 (inactive).

As to `CCOC(=O)Cn1c(=O)oc2cc(S(=O)(=O)Nc3ccc(F)cc3)ccc21`, the fold change was -1.03 (inactive). For the compound `Cc1cc(C(=O)N2CCN(Cc3ccc4c(c3)OCO4)CC2)on1`, the fold change was 1.36 (inactive). Consider `CN(C)c1ccc(/C=C2/SC(=S)NC2=O)cc1`, for which the fold change is -4.47 (active). Regarding `COc1cccc(/C=c2\sc3nc(-c4ccco4)nn3c2=O)c1OC`, the fold change is 1.43 (inactive). For `O=C(Cn1c(=O)oc2cc(S(=O)(=O)N3CCc4ccccc43)ccc21)NC1CCCC1`, the fold change was -1.1 (inactive). Same read-out and setting: as for `CN(C)C(=O)c1ccc2c(c1)n(C)c(=O)n2C`, the figure is 1.05 (inactive).

On to `COc1ccc(CCn2c(=O)c3cccnc3n(CC#N)c2=O)cc1OC`, for which the fold change was 1.04 (inactive).

Regarding `Cn1c(=O)oc2cc(S(=O)(=O)N3CCC(C(=O)NCC4COc5ccccc5O4)CC3)ccc21` (stereo not given), the fold change was -1.13 (inactive). As for `CN(Cc1ccco1)C(=O)c1ccc(CNc2c(N3CCCCC3)c(=O)c2=O)cc1`, the fold change is -1.11 (inactive). Same read-out and setting: as for `CN(C(=O)Cn1c(=O)n(CCCS(=O)(=O)C2CCCCC2)c(=O)c2ccccc21)c1ccccc1`, the figure is -1.1 (inactive); as for `CCCCC1=NN(C(=O)C(=O)Nc2ccc(Br)cc2)C(O)(C(F)(F)F)C1` (stereo not given), 1.01 (inactive); as for `CC(=O)C(Sc1nc(C)nc2c1c(=O)n(C)c(=O)n2C)C(C)=O`, 1.87 (inactive).

Consider `CCOC(=O)N1CCC(Nc2c(N(CC)CC)c(=O)c2=O)CC1`, for which the fold change was 1.22 (inactive). As for `O=C(CCCCn1c(=O)[nH]c2ccsc2c1=O)NCCc1c[nH]c2ccccc12`, the fold change was -2.16 (active). Still for that read-out and setting: as for `Cc1nc2ncccn2c1-c1csc(Nc2ccc(Cl)cc2)n1`, the figure is -2.31 (active). Take `Cn1c2ccccc2c2cnn(CC(=O)NCCc3c[nH]c4ccccc34)c(=O)c21`: the fold change was 1.23 (inactive). For `COc1cccc(/C=c2\sc3nc(=O)c(Cc4ccc(Cl)cc4)nn3c2=O)c1OC`, the fold change was -1.08 (inactive). For the compound `CC(NC(=O)c1cnn2c(C(F)F)cc(-c3ccccc3)nc12)c1ccccc1` (stereo not given), the fold change is -1.39 (inactive).

With `COc1ccc(-c2nnc3c4ccccc4c(C)nn23)cc1S(=O)(=O)NC(C)C`, the fold change is -1.07 (inactive). Consider `CCCC1=NN(C(=O)CSCc2ccccc2Cl)C(O)(C(F)(F)F)C1` (stereo not given), for which the fold change is -2.03 (active).

For the compound `CC(C)CNC(=O)CSc1nc(-c2cccs2)cc(C(F)(F)F)n1`, the fold change was -2.24 (active). Same read-out and setting: the result for `C=CCN1CN=C(NS(=O)(=O)c2ccc(C)cc2)NC1` reads -1.75 (inactive). The same measure, in the same setting: the result for `O=C(Cn1c(=O)n(Cc2ccco2)c(=O)c2ccccc21)Nc1ccc(Cl)cc1Cl` reads -1.13 (inactive); that for `CCn1c(Oc2ccccc2)nc2c1c(=O)n(C)c(=O)n2C`, -1.53 (inactive).
